In the library only some 10% were active in any assay of this set; here they are far more common.
HPGD block – inhibitors of human 15-hydroxyprostaglandin dehydrogenase (HPGD) | P15428 | purified HPGD, NADH fluorescence kinetic, PGE2 substrate | Potency, µM, usual class: inhibitors | hit rate 4.3% among 150,000; active = well fitted inhibition curve with a large enough effect, not every such curve was filed as active; inconclusive = small, poorly fitted or top-dose-only effect, or another doubt; inactive = no such curve, though single readings can be large or run the other way
Target sequence (P15428 whole entry, looked up): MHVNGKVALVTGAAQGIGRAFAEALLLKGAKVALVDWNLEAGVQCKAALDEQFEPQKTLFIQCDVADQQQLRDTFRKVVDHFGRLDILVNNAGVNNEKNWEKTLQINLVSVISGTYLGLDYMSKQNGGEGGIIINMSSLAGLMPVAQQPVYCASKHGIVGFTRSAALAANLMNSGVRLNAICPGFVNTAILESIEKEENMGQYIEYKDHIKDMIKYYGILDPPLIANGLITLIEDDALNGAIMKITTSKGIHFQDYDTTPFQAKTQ
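20 nM HPGD preincubated 15 min at room temperature with compound in 50 mM Tris-HCl pH 8, 0.01% Tween 20. Started with 1 mM NAD+ and 30 uM prostaglandin E2; NADH fluorescence (360/450 nm) read 5 times over 30-s intervals, last minus first.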
ALDH1A1 inh – ALDH1A1 (human) enzyme inhibition | hit rate 7.3% among 220,000 | Potency, µM (top dose mostly 75.3 µM), actives largely listed as inhibitors | AID 1030 | P00352 | Purified ALDH1A1, NADH fluorescence, propionaldehyde substrate; active = well fitted inhibition curve with a large enough effect, not every such curve was filed as active; inconclusive = small, poorly fitted or top-dose-only effect, or another doubt; inactive = no such curve, though single readings can be large or run the other way
12-hLO inh – blocks human 12-lipoxygenase activity | Potency, µM (doses to about 57.1 µM), usual class: inhibitors | hit rate 0.12% among 150,000 | P18054 | purified 12-hLO, xylenol orange hydroperoxide absorbance | AID 1452; also: nearly all actives have a fitted effect of over 55% in size
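150 nM 12hLO, 25 mM Hepes pH 7.0 + 0.01% Triton X-100; cpd preinc 15 min RT; 40 uM arachidonic acid, 30 min RT; Fe-XO 30 min; A573/A405 ratio as read-out.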
aGal spleen mod – alpha-galactosidase A (human) modulation; human spleen homogenate, 4MU-alpha-Gal fluorescence, 40 min; hit rate 0.008% among 240,000; AID 2107; P06280; Potency, µM (highest dose often 80 µM), usual class: inhibitors
Target sequence (P06280 32-429 limits assumed): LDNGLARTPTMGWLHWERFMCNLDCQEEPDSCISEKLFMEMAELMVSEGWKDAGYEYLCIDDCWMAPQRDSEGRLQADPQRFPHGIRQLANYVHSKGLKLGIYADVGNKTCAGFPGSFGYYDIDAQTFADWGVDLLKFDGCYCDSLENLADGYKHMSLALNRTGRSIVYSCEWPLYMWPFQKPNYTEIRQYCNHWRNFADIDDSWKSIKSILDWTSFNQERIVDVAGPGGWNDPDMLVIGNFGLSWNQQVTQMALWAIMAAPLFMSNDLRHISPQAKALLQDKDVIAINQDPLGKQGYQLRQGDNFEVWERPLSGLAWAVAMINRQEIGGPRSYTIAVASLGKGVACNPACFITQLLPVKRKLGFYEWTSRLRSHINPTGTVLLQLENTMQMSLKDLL
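Human spleen homogenate (1 ug) as enzyme source, 4-methylumbelliferyl-alpha-D-galactopyranoside 1 mM final, citrate/phosphate pH 5.0 with 0.01% Tween-20. Compounds 40 min at 37C, NaOH/glycine stop; fluorescence Ex 365/Em 440, Hill-fit AC50.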
PNC assembly inh – blocks assembly of the perinucleolar compartment; PC3M PTB-GFP, PNC prevalence imaging, 16 h; hits give low values; activity change (PNC), negative = inhibition, % at 10 µM; hit rate 3.1% among 140,000; AID 2417;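 active = readout at or below -70, meaning at least 70% loss of cells showing the perinucleolar compartment, a nuclear body marking cancer cells; inconclusive = readout between -30 and a set limit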
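Read-out is percentage of cells bearing a perinucleolar compartment, from automated 20x imaging of fixed, Hoechst-stained PC3M PTB-GFP cells. Cells were seeded 4 h, then exposed 16 h to compound (23 nl of library stock) in duplicate plates.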
GLA inh pH 4.5 – inhibitors of human alpha-galactosidase A at pH 4.5. purified enzyme, 4-MU-alpha-Gal fluorescence, pH 4.5. activity change, negative = inhibition, % at 105 µM. 230,000 tested, under 10 active. AID 1467
Each line names hits and unclear results; the compound was inactive in the other large screens. Unless noted, calls follow the shape of the dose curve; as a rule, active = well fitted curve in the direction sought with a large enough effect; inconclusive = small, poorly fitted or top-dose-only effect, or another doubt; inactive = no such curve, though single readings can be large; an effect the other way counts as inactive or inconclusive.

C(=C\c1ccccc1)/CSc1nc2ncccc2[nH]1	none (no result: HPGD block, ALDH1A1 inh, 12-hLO inh, PNC assembly inh)
COc1cc(C)c(CNc2cccc(C)c2)cc1C	ALDH1A1 inh 14.1µM, PNC assembly inh inconclusive
COc1ccc(N)c2c1C(=O)c1ccccc1C2=O	ALDH1A1 inh inconclusive
C/C(CC(=O)Nc1cc(Cl)ccc1Cl)=N\NC(N)=S	ALDH1A1 inh 13µM, 12-hLO inh inconclusive
NC(=S)N=Nc1c(O)n(Cc2ccc(Br)cc2)c2ccccc12	ALDH1A1 inh 3.5µM
COc1ccc(-c2nc(=S)[nH][nH]2)cc1	HPGD block 13µM, ALDH1A1 inh 13µM
Cc1ccccc1OCC(=O)Nc1cccc(N(C)S(C)(=O)=O)c1	none
O=C1NN(c2ccc(F)cc2)C(=O)/C1=C/c1cccs1	ALDH1A1 inh 25µM (no result: HPGD block, 12-hLO inh, PNC assembly inh)
O=C(O)c1nccnc1C(=O)Nc1ccccc1-c1ccccc1	none (no result: HPGD block, ALDH1A1 inh, 12-hLO inh, PNC assembly inh)
Cc1ccc(S(=O)(=O)Nc2ccc3c(c2)OCCO3)cc1	none (no result: HPGD block, 12-hLO inh, PNC assembly inh)
COc1cccc(Cn2c(=O)c(-c3cccs3)nc3cnc(Nc4ccccc4)nc32)c1	none (no result: PNC assembly inh, GLA inh pH 4.5)
CCOc1ccc(N2C(=O)CC(Sc3nc(C)cc(C)c3C#N)C2=O)cc1 (centres undefined)	ALDH1A1 inh 14.1µM
OC[C@@H]1NC[C@@H](O)[C@H]1O	none (no result: HPGD block, ALDH1A1 inh, aGal spleen mod, PNC assembly inh, GLA inh pH 4.5)
COc1ccccc1/C=C/C=N/n1c(-c2cc(-c3ccccc3)n[nH]2)n[nH]c1=S	ALDH1A1 inh inconclusive (no result: HPGD block, 12-hLO inh, PNC assembly inh)
O=C(OCc1ccccc1)C1=NNC2C(=O)N(Cc3ccccc3)C(=O)C12 (centres undefined)	ALDH1A1 inh inconclusive (no result: HPGD block, 12-hLO inh, PNC assembly inh)
Cc1cc(Br)ccc1SCC(=O)OCC(=O)N1CCN(C(=O)c2ccco2)CC1	HPGD block inconclusive, ALDH1A1 inh inconclusive
CC1COC(=O)O1 (centres undefined)	none (no result: HPGD block, ALDH1A1 inh, 12-hLO inh, PNC assembly inh, GLA inh pH 4.5)
CCC(C)(C)n1nnnc1CN1CCC(NC(=O)c2ccc(Br)cc2)CC1	ALDH1A1 inh 5.01µM, PNC assembly inh inconclusive
Cc1c(N2C(=O)/C(=C\c3ccc(N(C)C)cc3)N(C)C2=S)c(=O)n(-c2ccccc2)n1C	ALDH1A1 inh 4.5µM, PNC assembly inh inconclusive
CC1(C)CC(=O)c2sc(NC(=O)CN3CCOCC3)nc2C1	ALDH1A1 inh 20µM
COCCCNc1nc(=S)[nH]c2cc(OC)c(OC)cc12	HPGD block 14.1µM
CN1CCN(C(c2cccc(C(F)(F)F)c2)c2nnnn2Cc2ccccc2)CC1 (centres undefined)	none
COc1cc(OC)c(NC(=O)c2ccc3c(SCC(=O)O)c4c(nc3c2)CCCC4)cc1Cl	none (no result: HPGD block, 12-hLO inh, PNC assembly inh)
CC1(C)CC(=O)c2sc(NC(=O)CN3C(=O)CCC3=O)nc2C1	HPGD block inconclusive, ALDH1A1 inh inconclusive
CC(C)c1ccc(NC(=O)C2CCCN(S(=O)(=O)c3cnc[nH]3)C2)cc1 (centres undefined)	none
N#CC1=C(SCc2ccccc2)NC2=C(C(=O)CCC2)C1c1ccc2c(c1)OCO2 (centres undefined)	ALDH1A1 inh inconclusive
O=S(=O)(Nc1ccc(S(=O)(=O)N2CCCCC2)cc1)c1cccs1	ALDH1A1 inh 12.6µM, PNC assembly inh -102.1
CCN(CC)c1ccc(/C=C2/C(=O)N(c3ccc([N+](=O)[O-])cc3)N=C2N2CCOCC2)cc1	ALDH1A1 inh 4.5µM, PNC assembly inh inconclusive
CCCC/C=C/C(NC(=O)c1ccco1)c1ccccc1 (centres undefined)	ALDH1A1 inh 3.5µM (no result: PNC assembly inh)
COC(=O)C1=C(C)OC(N)=C(C#N)C1c1ccc(OC)c(CSc2ccccn2)c1 (centres undefined)	ALDH1A1 inh inconclusive, PNC assembly inh -87
CSCC[C@@H]1NC(=O)C/C=C\[C@@H](C)COC(=O)[C@H](C)COC1=O	none (no result: HPGD block, 12-hLO inh, PNC assembly inh, GLA inh pH 4.5)
Cc1ccc(NC(=O)COC(=O)C2CC2)c(Br)c1	HPGD block 17.8µM
CC(C)NC(=O)CSc1nncn1-c1ccccc1	PNC assembly inh -97
CCC(CC)C(=O)c1c[nH]c(C(=O)N2CCN(c3ccccc3F)CC2)c1	none (no result: HPGD block, 12-hLO inh, PNC assembly inh)
COc1ccc(NC2c3ncccc3C(=O)N2Cc2cccs2)cc1 (centres undefined)	ALDH1A1 inh 3.16µM (no result: HPGD block, 12-hLO inh, PNC assembly inh)
O=C(NCc1ccco1)c1ccc2c(c1)C(=O)N(Cc1ccccc1)C2=O	ALDH1A1 inh 13µM, PNC assembly inh inconclusive
C/C(Cl)=C\Cn1c(O)c(N=NC(N)=S)c2cc(Br)ccc21	ALDH1A1 inh 0.45µM (no result: HPGD block, 12-hLO inh, PNC assembly inh)
CC(CNS(=O)(=O)c1ccccc1)(c1ccccc1)N1CCOCC1 (centres undefined)	none (no result: HPGD block)
CCCCCSc1nnc2c(n1)OC(C)N(C(C)=O)c1ccccc1-2 (centres undefined)	PNC assembly inh inconclusive
CC1Cc2ccccc2N1C(=S)Nc1cccc(S(=O)(=O)N(C)C)c1 (centres undefined)	ALDH1A1 inh inconclusive (no result: HPGD block, 12-hLO inh, PNC assembly inh)
Cc1ccc2cc(C(c3nnnn3C3CCCC3)N(Cc3ccccc3)Cc3ccco3)c(=O)[nH]c2c1 (centres undefined)	HPGD block inconclusive, ALDH1A1 inh inconclusive
COc1ccc(CC(=O)Nn2c(-c3ccccc3)nc3ccccc3c2=O)cc1	ALDH1A1 inh 1µM, PNC assembly inh inconclusive
c1nc(NC2CCNCC2)c2cc(-c3ccoc3)ccc2n1	ALDH1A1 inh inconclusive (no result: HPGD block, 12-hLO inh, PNC assembly inh, GLA inh pH 4.5)
O=S(=O)(NCc1ccco1)c1ccc(S(=O)(=O)N2CCCC2)cc1	ALDH1A1 inh 8.91µM (no result: HPGD block, 12-hLO inh, PNC assembly inh)
Nc1nc(-c2ccccc2)c(N=Nc2cccnc2)s1	ALDH1A1 inh 20µM (no result: HPGD block, 12-hLO inh, PNC assembly inh)
CCCn1c(N)c(C(=S)NC(=O)C2CC2)c(=O)n(C)c1=O	none
CSc1c(-c2ccccn2)c(N)nn1C(=O)C1CCC1	none (no result: HPGD block, 12-hLO inh, PNC assembly inh)
CC1(C)CC(=O)C(c2c[nH]c3ccccc23)C(=O)C1	ALDH1A1 inh 20µM (no result: HPGD block, 12-hLO inh, PNC assembly inh)
CC(=O)c1c(NCc2ccccc2)nc(=O)n(-c2ccccc2)c1C	ALDH1A1 inh 14µM
C=CCn1c(=O)[nH]c2cc(C(=O)N3CC=C(c4ccccc4)CC3)ccc2c1=O	none (no result: HPGD block, 12-hLO inh, PNC assembly inh)
